# From the supplement of paper PMC3334620
# In all, about 33,000 sequences were measured (“E-score (-0.5 to 0.5)”: median about -0.013, highest 2% from about 0.3 on). The full list was thinned out, with the highest values kept by preference.
# Molecular target: T1, Msn1 (UniProt P22148)
# T1 sequence: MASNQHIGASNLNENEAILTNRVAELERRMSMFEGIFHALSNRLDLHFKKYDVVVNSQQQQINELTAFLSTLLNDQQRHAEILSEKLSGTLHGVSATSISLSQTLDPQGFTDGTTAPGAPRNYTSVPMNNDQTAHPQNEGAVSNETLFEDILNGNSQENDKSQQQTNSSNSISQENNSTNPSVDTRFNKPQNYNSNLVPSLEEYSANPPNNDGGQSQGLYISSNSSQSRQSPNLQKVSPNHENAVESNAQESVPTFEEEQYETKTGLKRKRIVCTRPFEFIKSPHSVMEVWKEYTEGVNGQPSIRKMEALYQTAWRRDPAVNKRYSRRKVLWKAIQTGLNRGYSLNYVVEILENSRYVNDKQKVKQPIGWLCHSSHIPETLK
# Experiment: PBM E-score (8-mer binding enrichment) (E-score (-0.5 to 0.5)); higher = stronger / more preferred TF binding
# Details: protein concentration: 200 nM; construct: GST-full length
# Method in brief: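 Yeast transcription factors carrying a GST tag, as full-length proteins or DNA-binding domains, were produced by PURExpress in vitro transcription/translation. About 100-200 nM protein was applied to universal all-10-mer Agilent arrays, double-stranded by primer extension on fresh or once-stripped slides. Bound protein was detected with fluorescent anti-GST, and scans were normalised with masliner. The Universal PBM Analysis Suite gave each ungapped eight-base word, pooled with its reverse complement, an E-score, a modified Wilcoxon-Mann-Whitney statistic.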
row,Sequence,PBM E-score
1,GCGCGCGC,0.333
2,CACAGACC,0.0741
3,CTGGGGCC,-0.384
4,CACCCGTG,-0.213
5,CCCAGCCA,-0.156
6,CATTGTCC,0.456
7,AGGGGGCC,-0.412
8,CTGTGAAA,0.2
9,CAGGACAA,0.481
10,AAAATCTG,0.182
11,AGATCTGC,0.0313
12,CTACCAAA,-0.0795
13,AGTGTCTG,0.154
14,CGGACAAA,0.484
15,CTCTCCCC,-0.213
16,ACACTAAC,0.119
17,ATGTCTAA,0.403
18,GGTAACTA,0.18
19,CGACAAGC,-0.0394
20,TGTCGCAA,0.324
21,GTGTCTTA,0.04
22,CTTGTCAA,0.162
23,AGCTCTTA,-0.0201
24,TTGCCAAA,-0.0227

row,Sequence,PBM E-score
1,TAAGTACA,0.287
2,AGCCTACA,-0.135
3,GGAGTTAA,0.0335
4,GGATTTCA,0.0863
5,GAAATTCA,0.103
6,CCACACGA,0.00165
7,ATTATGTG,0.151
8,CAACCATG,0.0589
9,CAAATGTC,0.471
10,ATAGGTTG,-0.0907
11,GCCTATAA,0.0368
12,CTATGTCA,0.167
13,GCAAATAC,0.0266
14,CGTGACAA,0.309
15,ACTCGAAG,-0.168
16,AGCTCTAC,-0.104
17,AATAATAG,-0.0638
18,CAACGACA,0.307
19,ACCCGAAG,-0.0262
20,AGTGACAA,0.302
21,CAAAGTGC,0.0233
22,GCGCTATA,-0.036
23,ACTATGGG,-0.169
24,GATCTTAC,0.00117

row,Sequence,PBM E-score
1,AATGGAAT,0.238
2,ACGAAGCT,-0.0736
3,ATGTCGCA,0.38
4,AAAGACCG,0.0194
5,GACATCCC,0.374
6,CGGGGCCA,-0.157
7,ATATTCCA,0.212
8,GGATGTTA,-0.0664
9,CTATCGCA,-0.201
10,ATGTCGTC,0.191
11,GATCTGTA,-0.0087
12,AGACAATC,0.359
13,CACAGACG,-0.0835
14,CTGATGTC,0.282
15,AGTCTTGC,-0.0197
16,AAAATTCG,0.232
17,GGATTGGA,0.0131
18,TAAAGTGA,0.0769
19,ATTAGGGA,0.0137
20,TGGCCCCA,-0.338
21,AACACGCC,-0.12
22,ACATGTCC,0.48
23,ACCGTCTA,-0.11
24,AGATGTCA,0.309

row,Sequence,PBM E-score
1,TATATAAA,0.253
2,AGACACAA,0.332
3,CATATGAC,0.143
4,GGAGGACA,0.4
5,AACCATGT,0.0974
6,ACTGTCCC,0.127
7,AAAAAGAA,0.036
8,ATTGTTCG,0.259
9,CACACCCC,-0.293
10,AGGACTAA,0.309
11,CGATTAAA,0.0941
12,ATATGTGG,0.0596
13,TACAGCAA,0.00838
14,CATAGATC,0.0219
15,GTGTCCGA,0.37
16,GAAGGTGA,-0.0331
17,CGCGTGTC,0.344
18,ATGAGCAT,0.017
19,CTCACGGA,0.0943
20,AAGACATG,0.337
21,CCGAACAG,0.0877
22,ATAGTGGA,0.0789
23,GGTGTCAC,-0.0252
24,AGGGTAAC,-0.177

row,Sequence,PBM E-score
1,ACAGACAC,0.288
2,AAACATTG,-0.00791
3,AGAGATTG,-0.0815
4,GGACACGA,0.396
5,AAATGACA,0.278
6,ATGTCCGG,0.457
7,GCAAGAAA,0.0128
8,AAATTGTT,0.143
9,ATTTGGAG,-0.0358
10,CACCCACA,-0.132
11,GATGGAAA,-0.126
12,CCGAGACA,0.319
13,GTACTAGA,0.308
14,GCGGGACC,-0.22
15,TAGGCAAA,0.0155
16,AGCTACGA,-0.11
17,CAAACGAG,0.099
18,GCGCAGAA,0.0474
19,AAGGACAA,0.485
20,AAGTCCTG,0.292
21,AACAATTA,0.165
22,CTCCTTTC,-0.214
23,GTGTCACA,0.261
24,ATAGGGCC,-0.158

row,Sequence,PBM E-score
1,AAAAAGTC,0.418
2,AATGTACG,0.274
3,CGAGGACG,0.0859
4,CAAATCAA,0.126
5,CGTCATAA,0.122
6,AAAGATCC,-0.12
7,AAAAGACG,0.135
8,CGTGGACA,0.408
9,GGGAAAAA,0.185
10,GTTGAATA,0.0705
11,AACAAATA,0.211
12,ACTAGGAC,0.426
13,TTCCAAAA,0.192
14,AATCTTGG,0.0184
15,ACATTCAA,0.134
16,ACACTTGG,-0.0164
17,AAGGGACC,-0.0619
18,CGTATGGC,0.0738
19,AACAAGCC,0.0265
20,GCCAAAGC,-0.0464
21,CTGCGATA,0.0274
22,ACTGAAGA,0.147
